Source: PubChem (The Scripps Research Institute Molecular Screening Center)
In the library only some 0.9% were active in any assay of this set; here they are far more common.
SRC1 TRFRET art: flags TR-FRET format artefacts in PPARgamma SRC-1 recruitment agonist screen; TR-FRET ratio at 8 µM; 99,000 tested, 0.34% active; TR-FRET detection artefact counter-screen, emission ratio; active compounds read high; in the data active means TR-FRET ratio above about 2300
SRC3 TRFRET art: flags TR-FRET format artefacts in PPARgamma SRC-3 recruitment agonist screen; TR-FRET artefact counter-screen, PPARgamma/SRC-3 format; active compounds read high; TR-FRET ratio at 8 µM; 99,000 tested, 0.39% active
PPARg SRC-3 ag: PPARgamma-driven SRC-3 recruitment agonism | activation, % at 8 µM | biochemical PPARgamma/SRC-3 coactivator recruitment assay | 200,000 tested, 0.26% active | AID 731 | P37231; in the data active means activation above about 23%;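 further: 0% = DMSO and 100% = reference agonist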
PPARg SRC1 recr: agonists of human PPARgamma SRC-1 coactivator recruitment; P37231; PPARgamma-SRC-1 coactivator recruitment biochemical assay; activation, % at 8 µM; 200,000 tested, 0.41% active; AID 631; in the data active means activation above about 19%;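 further: 0% = DMSO and 100% = reference agonist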
PPARg SRC2 recr: PPARgamma-driven SRC-2 recruitment agonism; P37231; PPARgamma LBD-SRC-2 recruitment, biochemical; activation, % at 8 µM; 200,000 tested, 0.34% active; AID 1032; in the data active means activation above about 22%;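 further: 0% = vehicle and 100% = reference agonist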
SRC2 TRFRET art: TR-FRET artefact, counter-screen to PPARgamma/SRC-2 agonist assay | AID 1049 | active compounds read high | 200,000 tested, 0.4% active | TR-FRET ratio at 8 µM
PPARg SRC2 ag: human PPARgamma SRC-2 recruitment agonism, confirmation | 790 tested, 52% active | biochemical SRC-2 recruitment by PPARgamma | shares compounds with PPARg SRC-3 ag | activation, % at 8 µM | AID 1297; in the data active means activation above about 22%;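 further: 0% = vehicle alone and 100% = reference agonist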
PPARg SRC1 ag: confirmation of agonists of SRC-1 recruitment by human PPARgamma; shares compounds with PPARg SRC-3 ag; PPARgamma–SRC-1 coactivator recruitment biochemical assay; activation, % at 8 µM; 790 tested, 43% active; AID 1300; in the data active means activation above about 20%;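 further: 0% = vehicle wells and 100% = reference agonist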
PPARg SRC3 ag: confirmation of agonists of SRC-3 recruitment by human PPARgamma | shares compounds with PPARg SRC-3 ag | biochemical PPARgamma-SRC-3 coactivator recruitment, agonist mode | activation, % at 8 µM | AID 1301 | 790 tested, 29% active; in the data active means activation above about 24%;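 further: 0% = vehicle wells and 100% = reference agonist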
* hit, by the source's call; · = not tested or not shown. Unless noted, no stated cut-off is given here; in the data, active means TR-FRET ratio above about 2000; inactive means the rest.

SMILES	SRC1 TRFRET art	SRC3 TRFRET art	PPARg SRC-3 ag	PPARg SRC1 recr	PPARg SRC2 recr	SRC2 TRFRET art	PPARg SRC2 ag	PPARg SRC1 ag	PPARg SRC3 ag
CCCCCN1C(=O)Cn2c(nc3ccccc3c2=O)C1C (configuration not stated)	1723	1582	0.3	-2.4	-6.3	1480	·	·	·
Cc1ccc(N=Cc2sc(O)c3ccccc23)c(C)c1	·	·	6.2	16.4	7.8	1462	·	·	·
Cc1ccc(C(C)C)c(OCc2nn(CC(=O)c3ccc(Cl)cc3)c3[n+]2CCCCC3)c1	1614	1289	0.6	0.0	-0.9	1491	·	·	·
Cc1ccccc1-c1n[nH]c(=S)o1	·	·	79.2*	46.1*	67.5*	3075*	49.9*	33.5*	35.6*
COc1cccc(C2C(C(=O)c3cccs3)=C(O)C(=O)N2CCN(C)C)c1OC (configuration not stated)	·	·	1.4	-1.7	9.8	1515	·	·	·
CCn1c(C)nc2cc(S(=O)(=O)N3CCCC3)ccc21	·	·	-10.4	1.1	24.1*	1843	-2.1	1.7	2.3
CCc1ccc2nc3c(c(C(=O)O)c2c1)CCC3	·	·	9.1	0.7	8.9	1632	·	·	·
CC1N(C)c2cccc3cccc(c23)N1C	·	·	11.2	13.2	25.0*	1457	24.2*	17.0	12.7
CC1=CCC2([N+](=O)[O-])CN(CC(=O)O)CC1([N+](=O)[O-])C2 (configuration not stated)	1817	1426	1.7	0.8	3.8	1640	·	·	·
Cc1ccsc1/C=C1\SC(N)=NC1=O	·	·	5.7	5.7	10.9	1449	·	·	·
CCOC(=O)C1=C(C)OC(N)=C(C#N)C1c1ccc(C)s1 (configuration not stated)	1678	1418	-2.3	5.6	5.7	1649	·	·	·
CCOC(=O)c1cccc(NC(=O)CSc2nnc(COc3ccccc3C)o2)c1	·	·	7.1	20.5*	5.1	1625	5.0	3.8	2.9
Fc1ccc(CCNC(=S)Nc2ccc(F)c(Cl)c2)cc1	1735	1752	0.1	0.9	-4.2	1604	·	·	·
CN1CCN(C(=O)CSc2cc(=O)n(C)c3ccccc23)CC1	2594*	2760*	20.1	34.5*	38.3*	2614*	29.0*	17.4	19.0
S=C(NCc1ccc(Cl)cc1Cl)NC1CCCCC1	1466	1402	1.6	0.4	-0.3	1271	·	·	·
Cn1c(=O)cc(SCC(=O)NCC2CCCO2)c2ccc(Cl)cc21 (configuration not stated)	·	·	112.2*	63.4*	89.7*	2967*	42.9*	27.9*	29.1*
Cc1no[n+]([O-])c1COc1ccc(/C=N/n2nnnc2N)cc1	1971	1540	1.2	0.6	-7.5	1358	·	·	·
O=C(O)CSc1ncnc2c1oc1ccccc12	·	·	23.8	19.3*	26.2*	1845	18.4	13.0	11.2
COc1ccc(-c2cn3c(C)c(C(=O)Nc4cc(NC(C)=O)ccc4OC)sc3n2)cc1	·	·	46.8*	23.2*	39.0*	2510*	41.1*	33.8*	25.0*
CCOC(=O)N1CCC(NC(=O)CSc2cc(=O)n(CC)c3ccccc23)CC1	·	·	44.5*	55.2*	48.3*	2762*	37.9*	26.9*	24.6*
C=CCn1c(-c2csc(-c3ccc(OC)c(OC)c3)n2)n[nH]c1=S	2209	1975	12.6	10.8	23.0*	2116*	19.6	14.8	14.1
Clc1cccc(-c2ccc(C=Nc3ccc(N4CCOCC4)cc3)o2)c1Cl	2633*	1962	19.9	24.1*	27.0*	2206*	36.0*	29.2*	22.8
Cc1ccc(NS(=O)(=O)c2ccc(OCC(N)=O)cc2)cc1	1730	1511	1.5	-2.4	0.6	1375	·	·	·
S=c1[nH]nc(-c2ccccc2)o1	·	·	71.2*	56.2*	66.9*	2863*	51.7*	37.2*	35.2*
CC1=NNC(=O)C1CCC(=O)N/N=C(\C)c1ccccc1 (configuration not stated)	1740	1476	1.6	0.4	-1.3	1390	·	·	·
CCCC(=O)Nc1nnc(-c2ccco2)s1	·	·	6.6	12.6	5.4	1854	·	·	·
